# Data from PubChem BioAssay (NCI).
# This is part of a sample that, as a whole, favours compounds with a hit. Of some 79,000 tested, about 15% had one in any assay. Activity calls are given as the source filed them. No stated cut-off is given here; in the data, active means growth inhibition above about 70%; inactive means the rest. *1 amine or outer side, *2 acyl side, *3 side chain or, on linkers, in order; H or OH if unused. Where a SMILES comes first, the peptide text is derived from it. Bridges are numbered along the chain shown (N, C = ends). [ ]: non-standard residue; d: D form. The star is where a group is joined. ξ: configuration not given here. X16 = CC(C)C(C)C(C(=O)[*:2])N(C)[*:1]; Picolinoyl(3-OH) = O=C(c1ncccc1O)*; NMePhg = CN[CH](C(=O)O)c1ccccc1; Hyp = O=C(O)[CH]1C[CH](O)CN1; Cbz = O=C(OCc1ccccc1)*; Boc = CC(C)(C)OC(=O)*; ξNva = CCCC(N)C(=O)O; Sar = CNCC(=O)O
# Assay: NCI Yeast Anticancer Drug Screen. Data for the mlh1 rad18 strain (AID 175)
# Conditions: S. cerevisiae mlh1 rad18 strain growth inhibition; at 50.0 µM; active compounds read high
# How it was run: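 Cells of a genetically altered yeast strain, deficient in DNA damage repair, were treated with compound. Their growth was then compared with that of vehicle-treated cultures to give inhibition.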
row,SMILES,growth inhibition
1,O=C(O)CCCCCC1=CCCCC1,23.5% (inactive)
2,O=C(N/N=C\c1cccc2c([N+](=O)[O-])cccc12)Nc1ccccc1,-31.6% (inactive)
3,O=C(N/N=C/c1ccccc1)c1c(F)c(F)c(F)c(F)c1F,0.6% (inactive)
4,CCOC(=O)C(CC(C)C)NC(=O)C(Cc1ccccc1)NC(=O)CNC(=O)OC(C)(C)C (stereo not drawn) (Boc-Gly-Phe-Leu-OEt; configuration not given here),18.2% (inactive)
5,Cc1cc(C)[n+](C)c2cc3ccccc3cc12,-28.5% (inactive)
6,CCN(CC)CCCC(C)Nc1ccnc2ccc3nn(C)nc3c12 (stereo not given),-14.3% (inactive)
7,O=C(O)CSc1cc(Br)c(Br)cc1C(=O)O,-15.9% (inactive)
8,Cc1ccc(S(=O)(=O)Oc2nc3nc4ccccc4nc3nc2OS(=O)(=O)c2ccc(C)cc2)cc1,-3.95% (inactive)
9,CC(c1ccccc1)n1cnc2c(=S)nc[nH]c21 (stereo not given),-9.95% (inactive)
10,CCN(CC)CC[n+]1ccc2c(C)c3[nH]c4ccccc4c3c(C)c2c1,15.9% (inactive)
11,Cc1ccc(S(=O)(=O)c2c(N)c3nccn3c3nc4ccccc4nc23)cc1,-88.8% (inactive)
12,Cc1nc2c(o1)C(=O)c1ccccc1C2=Nc1ccc(N2CCOCC2)cc1,39.1% (inactive)
13,CC(C)(C)n1c(=O)[nH]c(=O)n1C(C)(C)C,-22.2% (inactive)
14,NS(=O)(=O)c1ccc(C(=O)O)s1,-18.1% (inactive)
15,CCOC(=O)COc1cc2c(cc1C(C)c1cc(OC)c(OC)c(OC)c1)OCO2 (stereo not given),10.9% (inactive)
16,Cc1ccccc1CCOC(=O)c1cc([N+](=O)[O-])cc([N+](=O)[O-])c1,-16.4% (inactive)
17,CCCCCCCC/C=C\CCCCCCCC(=O)OC,49% (inactive)
18,CN(N=O)C(N)=NC(=O)c1ccccc1,-35.3% (inactive)
19,O=C(Nc1ccccc1)c1ccc2ccccc2n1,6.75% (inactive)
20,Oc1ccc(C2=NNC(c3ccc(O)cc3)=NN2)cc1,10.1% (inactive)

row,SMILES,growth inhibition
1,COc1ccc(-c2cc(=O)c3ccc(C)nc3[nH]2)cc1,-18.8% (inactive)
2,CCNC(=O)OCCN1C(=O)C2C3CCC(O3)C2C1=O (stereo not given),12.8% (inactive)
3,CCCC(NC(=O)OCc1ccccc1)C(=O)NCC(=O)NCC(=O)OC (stereo not drawn) (Cbz-[ξNva]-Gly-Gly-OMe),11.3% (inactive)
4,Cc1c(Cl)cccc1NC(=O)c1c(Cl)c(Cl)c(Cl)c(Cl)c1C(=O)O,14.1% (inactive)
5,COc1cc(C(=O)NNC(=O)C2CCC(=O)N2Cc2ccccc2)cc(OC)c1OC (stereo not given),28.4% (inactive)
6,Cc1cccc(C)c1NC(=O)C(=O)CC(=O)c1sc(Nc2c(C)cccc2C)nc1C,16.9% (inactive)
7,CNCC(O)(C(=O)O)C(=O)O,-7.95% (inactive)
8,CC(C)CC1NC(=O)C(NC(=O)c2ncccc2O)C(C)OC(=O)C(c2ccccc2)N(C)C(=O)C(C)NC(=O)C(C(C)C(C)C)N(C)C(=O)CN(C)C(=O)C2CC(O)CN2C1=O (stereo not given) ({Picolinoyl(3-OH)}-TL[Hyp][Sar][X16]A[NMePhg]; ester 1-C; configuration not given here),-2.35% (inactive)
9,N#CC1=C(O)NC(O)=C(C#N)C12C(=O)Nc1ccccc12,10.3% (inactive)
10,COc1ccc2c(c1)C(O)C(NCc1ccccc1)C2 (stereo not given),-8.55% (inactive)
11,O=C(O)C(=O)NCc1cnccn1,-19.1% (inactive)
12,O=S(=O)(O)CCc1ccccc1,-26.5% (inactive)
13,CCOc1ccc(C(C)c2cc3c(cc2OC)OCO3)cc1 (stereo not given),11.8% (inactive)
14,Nc1nc2[nH]c(=O)cnc2c(=O)[nH]1,-20.7% (inactive)
15,CC(=O)/C(=C\c1ccc([N+](=O)[O-])o1)C(=O)CCN(C)C,84.8% (active)
16,NC(N)=N/N=C/c1c(Cl)nc2sccn12,-5.6% (inactive)
17,O=C(NNC(O)C(F)(F)F)c1ccccc1 (stereo not given),1.5% (inactive)
18,CCOC(=O)C1CCN(S(=O)(=O)c2ccccc2)CC1,-6.15% (inactive)
19,CN(C)C(=S)/N=c1\ssc(=S)n1Cc1cccs1,12% (inactive)
20,CCOC(=N)CC(=O)Nc1ccccc1CC,20.9% (inactive)
